G9a inh: qHTS Assay for Inhibitors of Histone Lysine Methyltransferase G9a | Histone-lysine N-methyltransferase EHMT2 (Homo sapiens), Q96KQ7 | G9a H3K9 monomethylation, AlphaScreen, 2 h | AID 504332, 2011 | Potency, µM (titrated, usually from 102 µM), without a hit: at the top dose activity, negative = inhibition, hits mostly inhibitors | 350,000 tested, 8.8% active; further: potency means the concentration at half of the fitted maximal effect; on the % scale 0 is the no-effect control and ±100 the full control effect; nearly all actives have a fitted effect of over 75% in size
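G9a (20 nM) preincubated 15 min RT with compounds, then 500 nM biotinylated H3K9 peptide and 20 uM SAM added; 2 h RT reaction. Monomethyl-H3K9 product detected by AlphaScreen with anti-H3K9me1 antibody, streptavidin donor and anti-rabbit IgG acceptor beads.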
Six1-Eya2 inh: qHTS Assay for Inhibitors of the Six1/Eya2 Interaction | Homeobox protein SIX1 (Homo sapiens) + Protein phosphatase EYA2 (Homo sapiens), … | AlphaScreen GST-Six1/His-Eya2 binding, biochemical; hits give low values | AID 651725, 2012 | activity change, % (test concentration not listed) | 360,000 tested, 0.56% active; in the data active means activity change below about -65%; inconclusive means mostly about -30% to -63%; further: on the % scale 0 is the no-effect control and ±100 the full control effect
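Six1/Eya2 binding was read as AlphaScreen signal after compounds were pinned into GST-Six1 plus His-tagged Eya2 (5X stock 250/500 nM) in pH 8.0 Tris/NaCl/TCEP buffer, beads added, then incubated 1 h, 37 C, dark.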
HP1b binding inh: HTS for Inhibitors of HP1-beta Chromodomain Interactions with Methylated Histone Tails | AID 540317, 2011 | 390,000 tested, 0.56% active | Potency, µM (top dose mostly 114 µM), for inactives: at the highest dose activity change, negative = inhibition, actives largely listed as inhibitors | AlphaScreen HP1-beta / biotin-H3K9me3 peptide binding | Chromobox protein homolog 1 (Homo sapiens), P83916; further: potency means the concentration at half of the fitted maximal effect; nearly all actives have a fitted effect of over 70% in size
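Compound inhibition of the preformed complex between 50 nM HP1-beta and 50 nM biotinylated H3K9me3 peptide was read by AlphaScreen. Buffer was PBS pH 7.4 with 0.01% Tween-20. Incubations ran 30 min at room temperature, with 10 ug/mL donor/acceptor beads.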
BAZ2B inh: qHTS Assay for Inhibitors of BAZ2B; AlphaScreen BAZ2B-H3K14Ac peptide displacement; AID 504333, 2011; Potency, µM (series often up to 114 µM), without a hit: at the top dose activity change, negative = inhibition, actives largely listed as inhibitors; 360,000 tested, 4.4% active; further: potency means the concentration at half of the fitted maximal effect; on the % scale 0 is the no-effect control and ±100 the full control effect; nearly all actives have a fitted effect of over 60% in size
Target sequence (Q9UIF8 whole entry, looked up): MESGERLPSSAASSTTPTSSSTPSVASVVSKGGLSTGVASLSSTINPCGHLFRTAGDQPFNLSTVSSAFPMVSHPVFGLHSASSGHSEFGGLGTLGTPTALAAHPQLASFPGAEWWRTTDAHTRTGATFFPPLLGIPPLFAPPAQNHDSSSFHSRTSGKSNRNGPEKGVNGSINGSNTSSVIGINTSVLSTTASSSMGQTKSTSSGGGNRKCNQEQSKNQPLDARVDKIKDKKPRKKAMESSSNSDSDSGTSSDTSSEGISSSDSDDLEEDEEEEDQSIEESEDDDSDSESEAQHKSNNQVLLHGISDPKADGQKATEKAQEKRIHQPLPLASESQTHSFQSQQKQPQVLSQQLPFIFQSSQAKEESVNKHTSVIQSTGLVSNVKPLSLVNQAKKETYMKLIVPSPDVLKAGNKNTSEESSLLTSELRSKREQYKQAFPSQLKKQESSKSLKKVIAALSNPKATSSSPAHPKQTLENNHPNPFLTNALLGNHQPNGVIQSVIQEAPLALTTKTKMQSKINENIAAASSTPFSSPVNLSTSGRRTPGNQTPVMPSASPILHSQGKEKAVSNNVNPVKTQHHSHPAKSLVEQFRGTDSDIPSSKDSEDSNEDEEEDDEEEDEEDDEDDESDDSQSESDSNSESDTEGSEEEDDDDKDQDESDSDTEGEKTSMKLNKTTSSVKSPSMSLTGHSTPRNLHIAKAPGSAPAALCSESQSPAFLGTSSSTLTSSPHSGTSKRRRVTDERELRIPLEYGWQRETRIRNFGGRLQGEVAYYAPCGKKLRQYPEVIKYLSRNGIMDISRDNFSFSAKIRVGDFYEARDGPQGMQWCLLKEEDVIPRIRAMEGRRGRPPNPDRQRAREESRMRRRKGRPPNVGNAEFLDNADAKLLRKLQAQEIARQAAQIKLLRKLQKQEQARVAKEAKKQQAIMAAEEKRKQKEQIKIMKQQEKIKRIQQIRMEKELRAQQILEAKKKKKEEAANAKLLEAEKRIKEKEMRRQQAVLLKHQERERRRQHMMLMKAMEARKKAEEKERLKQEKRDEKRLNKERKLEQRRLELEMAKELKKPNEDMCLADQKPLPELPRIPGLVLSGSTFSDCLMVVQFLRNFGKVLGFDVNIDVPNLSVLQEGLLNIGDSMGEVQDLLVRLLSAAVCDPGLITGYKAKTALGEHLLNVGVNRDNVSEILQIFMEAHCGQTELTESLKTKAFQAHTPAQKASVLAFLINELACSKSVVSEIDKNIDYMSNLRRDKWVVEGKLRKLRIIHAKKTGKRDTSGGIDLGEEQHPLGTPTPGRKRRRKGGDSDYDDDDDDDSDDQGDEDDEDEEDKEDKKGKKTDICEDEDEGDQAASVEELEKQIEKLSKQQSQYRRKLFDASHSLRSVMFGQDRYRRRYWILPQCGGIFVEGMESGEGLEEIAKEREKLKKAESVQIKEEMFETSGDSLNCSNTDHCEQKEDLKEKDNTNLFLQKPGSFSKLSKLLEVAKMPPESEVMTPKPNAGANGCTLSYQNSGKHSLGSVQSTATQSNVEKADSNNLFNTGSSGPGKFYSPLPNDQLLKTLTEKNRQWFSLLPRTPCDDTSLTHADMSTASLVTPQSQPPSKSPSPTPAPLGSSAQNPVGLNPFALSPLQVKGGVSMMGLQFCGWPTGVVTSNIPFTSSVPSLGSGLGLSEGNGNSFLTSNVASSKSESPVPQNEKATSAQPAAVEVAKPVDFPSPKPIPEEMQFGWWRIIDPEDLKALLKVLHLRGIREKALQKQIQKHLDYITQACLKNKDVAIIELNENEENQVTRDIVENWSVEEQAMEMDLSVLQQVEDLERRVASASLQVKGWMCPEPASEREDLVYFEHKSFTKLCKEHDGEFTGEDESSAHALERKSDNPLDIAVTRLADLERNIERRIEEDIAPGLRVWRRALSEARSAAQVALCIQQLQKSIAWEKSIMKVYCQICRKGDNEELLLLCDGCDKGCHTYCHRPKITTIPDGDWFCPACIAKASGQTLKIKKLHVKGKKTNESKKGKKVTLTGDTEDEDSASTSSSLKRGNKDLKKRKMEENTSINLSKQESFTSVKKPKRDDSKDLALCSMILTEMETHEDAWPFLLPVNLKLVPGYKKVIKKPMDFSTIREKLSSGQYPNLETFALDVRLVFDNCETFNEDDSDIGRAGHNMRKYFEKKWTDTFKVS
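Multi-concentration screen (max 110 uM) measuring displacement of acetylated histone H3 peptide from BAZ2B by AlphaScreen, using 50 nM protein, 50 nM peptide and 10 ug/mL streptavidin donor plus Ni-chelate acceptor beads.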
CtBP-E1A inh: qHTS Assay for Inhibitors of the CtBP/E1A Interaction | AlphaScreen GST-E1A/His-CtBP binding, 1536-well; hits give low values | activity change, % (concentration not given with the values) | 340,000 tested, 0.49% active | CtBP / adenovirus E1A interaction (AlphaScreen); in the data active means activity change below about -65%; inconclusive means mostly about -30% to -63%; further: on the % scale 0 is the no-effect control and ±100 the full control effect
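Protein mix (5X: 125 nM each GST-E1A, His-CtBP) was incubated with pinned compound 2 h at 37 deg C in dark, in 50 mM Tris pH 8.0 buffer with 300 mM NaCl. Glutathione donor and nickel acceptor beads followed; AlphaScreen signal read after 1 h.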
JMJD2A Tudor: qHTS Assay for Inhibitors of JMJD2A-Tudor Domain | Lysine-specific demethylase 4A (Homo sapiens), O75164 | AlphaScreen JMJD2A-Tudor / H3K4me3 peptide binding | Potency, µM (titrated, usually from 114 µM), for inactives: top-dose activity change, negative = inhibition, hits mostly inhibitors | 390,000 tested, 4.4% active | AID 504339, 2011; further: potency means the concentration at half of the fitted maximal effect; on the % scale 0 is the no-effect control and ±100 the full control effect; nearly all actives have a fitted effect of over 50% in size
* = called active by the depositor; ? = inconclusive; nt = not tested or not shown; ! = not active in a repeat; [ ] = dose if it differs, or a comment. Compounds with a hit are over-represented: about 10% of the library has one in this group of screens. Unless noted, the call rests on the fitted dose curve; in most records, active means well fitted inhibition curve with a large enough effect; inconclusive means small, poorly fitted or top-dose-only effect; inactive means no such curve, though single readings can be large or run the other way.

SMILES | G9a inh | Six1-Eya2 inh | HP1b binding inh | BAZ2B inh | CtBP-E1A inh | JMJD2A Tudor
COCCOC(=O)c1c(C)n(C)c2ccc(OC(=O)c3c(OC)cccc3OC)cc12 | 8.9µM* | -20 | -21% | -27% | nt | -19%
CCOC(=O)C1(C)CCN1C(=O)c1ccc2c(c1)CCO2 (centres undefined) | nt | 27 | nt | nt | 35 | nt
O=c1cc(N2CCNCC2)oc2c(-c3ccccc3)cccc12 | 12%[59 µM] | nt | nt | nt | nt | nt
Oc1c(C2=NCCNC(C(F)(F)F)=C2)ccc2ccccc12 | -108%[59 µM] | ? | ? | 25µM* | ? | 50µM*
O=C(Nc1cccc(S(=O)(=O)N2CCCCCC2)c1)c1ccc2ccccc2n1 | ? | -13 | 26% | -1% | -1 | -16%
Cn1c(=O)n(CCOc2ccc(Cl)cc2Cl)c2ccccc21 | ? | 1 | 14% | 6% | -1 | -7%
Cc1ccc(NC(=O)CN2C(=O)S/C(=C/c3ccc(O)c([N+](=O)[O-])c3)C2=O)cc1C | nt | ? | ? | 14µM* | -5 | 22µM*
COc1cc(/C=C2\SC(=S)N(CCC(=O)N3CCN(C)CC3)C2=O)cc(OC)c1OC | 50µM* | 8 | ? | -13% | 0 | ?
CCOC(=O)c1[nH]c2ccccc2c1NC(=S)Nc1ccccc1 | 45µM* | -9 | -7% | ? | 1 | -14%
COc1ccc(OC)c(CN2CCN(C(=O)c3cccc(S(=O)(=O)Nc4ccccc4OC)c3)CC2)c1 | -50% | -12 | -11% | ? | -10 | -36%
CN1Cc2c(N)cccc2C(c2ccccc2)C1 (centres undefined) | 14µM*! | 4 | 41% | 0% | 0 | -21%
CC1=C(C(=O)OCc2ccccc2)C(c2ccccc2[N+](=O)[O-])NC(=O)N1C (centres undefined) | 40µM* | 1 | 20% | -38% | nt | -11%
CCCNS(=O)(=O)c1ccc(CCC(=O)N2CCN(CC)CC2)cc1 | ? | 6 | 10% | 12% | 3 | -12%
CCC(CC)C(=O)Oc1c(Sc2ccccc2[N+](=O)[O-])c(C)nn1C(C)(C)C | 32µM* | -18 | ? | ? | -17 | -35%
Cc1cccnc1NC(=S)NC(=O)/C=C/c1ccccc1 | ? | ? | 14% | 79µM* | -2 | -26%
CC(=O)c1cccc(CN2CCC(n3nccc3NC(=O)CCCc3ccccc3)CC2)c1 | 28% | -1 | 16% | -17% | 9 | -12%
CCOc1ccc(C(=O)Nc2cc(-c3nc4ccccc4o3)ccc2C)cc1Cl | 11%[59 µM] | nt | 5% | 2% | nt | -23%
CC1(C)CC(=O)/C(=C(\O)CCCN2C(=O)c3ccccc3C2=O)C(=NCCO)C1 | -19% | 1 | 5% | -9% | 5 | ?
CCCCCCCn1c(=N)n(CC(O)c2ccco2)c2ccccc21 (centres undefined) | 79µM* | -6 | 14% | -34% | 3 | -31%
CC(=O)OC1CC[C@@]2(C)C(CC[C@@]3(C)C2CC=C2C4CC(C)(C)CC[C@]4(C)CC[C@@]23C)C1(C)C (some centres undefined) | -35%[2.33 µM] | nt | nt | nt | nt | nt
COc1cc(N=Nc2ccc(C(=O)N(C)C)cc2)c(C)cc1N | nt | -15 | 20µM* | nt | -11 | 3.5µM*
CCn1c(SCC(=O)N2CCCC2)nnc1-c1ccco1 | -6% | 25 | 42% | 3% | 7 | 1%
CC1=C(C(=O)OCc2ccccc2)C(c2ccc(Cl)cc2Cl)NC(=O)N1CCCC(=O)O (centres undefined) | 56µM* | -2 | 66% | -39% | 4 | -21%
O=[N+]([O-])c1cc(C(F)(F)F)cc([N+](=O)[O-])c1Sc1n[nH]c(C(F)(F)F)n1 | nt | -18 | 43% | -35% | -3 | 50µM*
O=C1C(=O)N(Cc2cccnc2)C(c2cccc([N+](=O)[O-])c2)/C1=C(/O)c1ccc2c(c1)OCO2 (centres undefined) | ? | 0 | 30% | -27% | 9 | -12%
SMILES | G9a inh | Six1-Eya2 inh | HP1b binding inh | BAZ2B inh | CtBP-E1A inh | JMJD2A Tudor
COc1ccc(N2CC(O)=C(c3nc(-c4ccc(F)cc4)cs3)C2=N)cc1Cl | 23% | -11 | -6% | -3% | -22 | 40µM*
COc1ccccc1NC(=S)NCc1cccnc1 | 11%[59 µM] | 6 | 39% | 8% | 3 | 3%
COC(=O)c1cc(NC2c3ccccc3C(=O)N2Cc2ccco2)cc(C(=O)OC)c1 (centres undefined) | -1% | 6 | 25% | -3% | 4 | -10%
COc1ccccc1-c1noc(CCCC(=O)Nc2cc(C)ccc2C)n1 | -4%[59 µM] | nt | 47% | -27% | nt | 12%
COc1ccc2[nH]c(O)c(N=NC(=O)Cc3cccs3)c2c1 | -120%[59 µM] | -28 | -24% | 35µM* | -17 | 28µM*
CCN(CC)S(=O)(=O)c1ccc2c(c1)c(=O)c(C(=O)N(C)Cc1ccccc1)cn2C | -2%[59 µM] | nt | 2% | nt | nt | -17%
CC(C)[C@@H](C(=O)NC1CCN(Cc2ccccc2)CC1)N1C(=O)N2CCc3c([nH]c4ccccc34)[C@@]2(C)C1=O | ? | -26 | -39% | ? | ? | ?
COc1ccc(N=Nc2cc(C)ccc2O)cc1 | ? | ? | 14µM* | 8.9µM* | ? | 25µM*
CCCOc1ccc(CNC(=O)CCCn2nc(C)c3sc4ccccc4c3c2=O)cc1 | -39%[59 µM] | nt | 29% | -31% | nt | -8%
CCC(=O)Nc1nc2ccccc2n1CCN(CC)CC | 20µM* | 2 | -6% | ? | 3 | 8.9µM*
CC(C)[C@H](NC(N)=O)C(=O)Nc1cccc(S(=O)(=O)N2CCOCC2)c1 | 35µM* | 3 | 5% | -8% | 15 | -4%
CC(=O)c1ccc2c(c1)N(Cc1ccc3ccccc3c1)C(=O)C(C)S2 (centres undefined) | nt | -2 | nt | nt | 2 | nt
Cn1c(=S)c2[nH]c(SCCC(C)(C)C)nc2n(C)c1=O | nt | 0 | 1% | nt | -15 | 22µM*
C/C(=N\NC(=O)c1ccc(N(C)C)cc1)c1ccc(C)c(C)c1 | 45µM* | -6 | 9% | -7% | -9 | -22%
Cc1ccccc1OCCSCc1nc2ccccc2[nH]1 | -8%[59 µM] | 6 | 33% | 7% | -11 | -2%
Cc1ccc(NC(=O)C2CCCN(S(=O)(=O)c3ccc4[nH]c(=O)ccc4c3)C2)c(C)c1 (centres undefined) | nt | -3 | 29% | 9% | 2 | -6%

Screening data: PubChem, National Center for Advancing Translational Sciences (NCATS)
